Screen size: about 330,000 compounds; about 40 (0.01%) were called active. This is one part of a sample in which actives are shown more often than they occur. A number with no mark means an inactive call. Calls come from the whole dose curve; as a rule, active = well fitted inhibition curve with a large enough effect; inconclusive = small, poorly fitted or top-dose-only effect, or effect the other way; inactive = flat fitted curve, though single readings scatter.

Chain of Ubiquitin carboxyl-terminal hydrolase 2 (Homo sapiens) (O75604 whole entry, looked up): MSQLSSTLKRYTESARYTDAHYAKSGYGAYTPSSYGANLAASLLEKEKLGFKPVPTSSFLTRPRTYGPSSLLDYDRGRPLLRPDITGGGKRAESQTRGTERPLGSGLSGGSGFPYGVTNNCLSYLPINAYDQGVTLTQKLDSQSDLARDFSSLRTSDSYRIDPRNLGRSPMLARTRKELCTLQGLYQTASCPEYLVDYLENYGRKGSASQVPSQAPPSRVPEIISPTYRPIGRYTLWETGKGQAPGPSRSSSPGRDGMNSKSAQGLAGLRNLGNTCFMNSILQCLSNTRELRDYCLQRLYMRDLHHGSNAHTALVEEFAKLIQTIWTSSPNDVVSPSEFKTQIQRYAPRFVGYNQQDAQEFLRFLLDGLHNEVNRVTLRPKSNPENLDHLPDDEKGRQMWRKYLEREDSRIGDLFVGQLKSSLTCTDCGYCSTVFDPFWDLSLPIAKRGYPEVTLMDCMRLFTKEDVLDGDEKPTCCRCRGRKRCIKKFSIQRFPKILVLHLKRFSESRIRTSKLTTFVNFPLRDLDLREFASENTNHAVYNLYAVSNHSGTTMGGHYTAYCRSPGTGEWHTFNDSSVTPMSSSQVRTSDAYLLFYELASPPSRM

This assay deals with Ubiquitin carboxyl-terminal hydrolase 2 (Homo sapiens) (UniProt O75604). Kind of assay: qHTS Assay for Inhibitors of Ubiquitin-specific Protease USP2a Using CHOP2 as the Reporter. The settings on record: USP2 core, Ub-CHOP2 coupled fluorogenic reporter, 485/531; series mostly up to 38.3 µM. The text has this:
NIH Molecular Libraries Screening Centers Network [MLSCN] NIH Chemical Genomics Center [NCGC] MLSCN Grant: XO1-MH079852-01 PI Name: Nicholson, Ben. Progenra Inc, Malvern, PA NCGC Assay Overview: Homeostasis of cellular proteins is maintained through a combination of synthesis and degradation. The pathway that accounts for the majority of protein degradation is the ubiquitin-proteasomal pathway. Ubiquitin (Ub) is highly conserved in all cells and the generation of a multi-Ub chain typically targets proteins for degradation by the proteasome. However, ubiquitination is highly reversible and dynamic. Deubiquitination, the reverse process, is catalyzed through the action of enzymes referred to as isopeptidases or deubiquitinating enzymes (DUBs). This group of enzymes is collectively responsible for maintaining adequate pools of free ubiquitin and regulating the ubiquitination status of cellular proteins. The class of DUBs referred to as the ubiquitin-specific proteases (USP) family functions endoproteolytically to cleave Ub chains from a wide range of protein substrates. USP2a deubiquitinates fatty acid synthase (FASN) which has recently been identified as an emerging oncology target. To identify inhibitors of USP2a a cell-free assay was employed. […] The reporter enzyme chosen is an enterokinase called CHOP2, which is activated when the Ub is cleaved by USP2. The free and now activated reporter can subsequently act on its reporter substrate. Thus, this coupled assay gives a fluorescent read-out at excitation/emission wavelengths of 485/531. The assay was developed by Progenra, Inc. and has been licensed for sale by LifeSensors, Inc. as Ub-CHOP2-Reporter-Kit (#PR1101).
NCGC Assay Protocol Summary: The assay buffer, prepared fresh at the day of the assay, contains 20mM Tris-HCl pH 8.0, 2mM CaCl2, 2mM beta-Mercaptoethanol, 0.05% CHAPS. 3ul of 20nM (10nM final) USP2 core, which is stored on ice, is dispensed into a medium-binding black solid Kalypsys 1,536 well plate using the Kalypsys dispenser. The assay plate is then pinned with 23nL compound with the Kalypsys pintool in columns 5-48. The controls are pinned as follows: column 1 two-fold dilutions of 2M NEM in duplicate; column 2 2M NEM (final concentration 38.2mM); column 3&4 DMSO. The assay plate is incubated at RT for 30min. Subsequently, 1.5uL of 100nM (25nM final) Ub-CHOP2 and 1.5uL of 100nM (25nM final) Reporter Substrate (both stored on ice and protected from light) were dispensed into the plate using the Kalypsys dispenser. Plates were read after 60min RT incubation on a ViewLux (Perkin Elmer) plate reader using the following wavelengths Ex 485nm /Em 531nm. Data were normalized to the to AC100 inhibition (NEM). Concentration-response curves were fitted to the normalized data and the concentration-response curves were then classified based on curve quality (r2), response magnitude and degree of measured activity. The time zero reading was used to flag fluorescence artifacts. Keywords: ubiquitination, deubiquitination, proteases, profluorescent, MLSMR, MLPCN, NIH Roadmap, qHTS, NCGC
A general note: qHTS replaces the single test concentration by a dilution series.
Consider `COc1ccc(CS(=O)/C(Cl)=C(/Cl)C(=O)Nc2ccc(OC)nc2)cc1` (centres undefined), for which the activity change, negative = inhibition result was “inactive”.
On to `Cc1cc(C)c(NC(=O)CSc2nc3ccncc3[nH]2)c(C)c1`, for which the activity change, negative = inhibition entry was “inactive”.
The result for `Cc1ccc(NC(=O)Cn2cnc3c(OCc4ccccc4)ncnc32)cc1C` reads “inactive”; that for `CCCCCN(C(=O)CCC(=O)OCC(=O)NCc1ccc(OC)cc1)c1c(N)n(CCCC)c(=O)[nH]c1=O`, “inactive”.
The result for `Cc1csc(Nc2ccc(Cl)cc2)[n+]1-c1ccc(Cl)cc1` reads “inactive”.
The result for `COc1ccc(C(=O)N2CCc3cc(OC)c(OC)cc3C2c2cccc([N+](=O)[O-])c2)cc1` (centres undefined) reads “inactive”; that for `Cc1ccc(N(Cc2cc(=O)[nH]c3ccccc23)C(=O)CCl)cc1`, “inactive”; that for `O=C(NNS(=O)(=O)c1ccc(F)cc1)c1cnccn1`, “inactive”.
Turning to `CC(C)(C)C(=O)NC1CC2CCCC(C1)N2C(=O)Nc1ccccc1F` (centres undefined), the activity change, negative = inhibition entry was “inactive”.
The result for `COCc1ccc(C(=O)NC2CC(C)(C)Cc3c2cnn3-c2ccc(C)cc2)o1` (centres undefined) reads “inactive”; that for `Cc1ccc(O)c(/C=N/NC(=O)COc2ccc3c(C)cc(=O)oc3c2)c1`, “inactive”; that for `NS(=O)(=O)c1ccc(NC(=S)NC(=O)c2cccnc2)cc1`, “inactive”.
On to `COc1cccc(CNC(=O)COc2cc(O)c3c(c2)OC(C)(C)CC3=O)c1`, for which the activity change, negative = inhibition entry was “inactive”.
The result for `Cc1cc(NC(=O)CN2CCCCC2C)nc2c1c(=O)oc1ccccc12` (centres undefined) reads “inactive”; that for `O=C(Nc1cc(N2CCOCC2)ncn1)NC1(C(F)(F)F)Oc2ccc(Cl)cc2O1` (centres undefined), “inactive”.
The result for `CCC(C)n1c(-c2cc(OC)c(OC)c(OC)c2)nc2nc3ccccc3nc21` (centres undefined) reads “inactive”.
The result for `CC1CCc2c(nc3ncnn3c2Nc2ccc(OC(F)(F)F)cc2)C1` (centres undefined) reads “inactive”; that for `COc1cccc(CC2(CO)CCN(Cc3cnc(-c4cccc(C)c4)nc3)CC2)c1`, “inactive”; that for `O=C(CN1CCOCC1)N1CCCc2c1c(=O)oc1ccc(OCc3ccccc3)cc21`, “inactive”.
`CC(=O)N[C@@H](C)C(=O)N1CCC(n2nccc2NC(=O)CCCc2ccccc2)CC1`: the activity change, negative = inhibition entry is “inactive”.
Consider `COc1ccc(C(c2nnnn2C2CCCCC2)N2CCN(c3ccccc3F)CC2)cc1` (centres undefined), for which the activity change, negative = inhibition result is “inactive”.
The result for `CN1C2CCC1/C(=C\c1ccccc1Cl)C(=O)/C2=C\c1ccccc1Cl` reads “inactive”; that for `Cc1ccc(CNC(=O)Cn2c(=O)c3sccc3n(Cc3cccc([N+](=O)[O-])c3)c2=O)cc1`, “inactive”.
The result for `COc1ccc(Br)cc1CN(C)CC(=O)Nc1cc(Cl)cc(Cl)c1` reads “inactive”.
Consider `O=C(Oc1ccc([N+](=O)[O-])cc1)c1ccc(Cl)c(S(=O)(=O)N2CCCCC2)c1`, for which the activity change, negative = inhibition entry was “inactive”.
The result for `CCC(C)NC(=O)C1CCC(=O)N1Cc1ccc(C)cc1` (centres undefined) reads “inactive”; that for `CC(C)C(C)(C#N)NC(=O)CSc1nncn1-c1ccccc1` (centres undefined), “inactive”.
Consider `C#CCOCCOCCOCCNc1nc(N2CCN(C(=O)CCCCCCCCCCNC(=O)[C@H](CCCCN)n3cc(C)nn3)CC2)nc(N2CCN(C(=O)CCCCCCCCCCNC(=O)[C@H](CO)n3cc(CCCSC)nn3)CC2)n1`, for which the activity change, negative = inhibition entry is “inactive”.
Turning to `Cc1ccc(NC(=O)N2CCC(O)(c3cccnc3)CC2)cc1`, the activity change, negative = inhibition result was “inactive”.
Turning to `C=CC[n+]1c(-c2ccc(C)cc2)csc1NNC(=O)Nc1ccccc1`, the activity change, negative = inhibition entry is “inactive”.
As to `Cc1cc(N2CCN(c3ccc(F)cc3)CC2)n2ncnc2n1`, the activity change, negative = inhibition entry was “inactive”.
The result for `Cc1cccc(NC(=O)N(Cc2cc3cc(C)cc(C)c3[nH]c2=O)CC2COCCO2)c1` (centres undefined) reads “inactive”; that for `CCOc1ncccc1C(=O)NNC(=O)c1cccc(S(=O)(=O)Nc2ccccc2OC)c1`, “inactive”.
As for `COc1ccc2c3c(c(=O)oc2c1)C1O[C@](CCCCN2C(=O)c4ccccc4C2=O)(Cc2c1ccc1ccccc21)O3`, the activity change, negative = inhibition is 0.0315% [at 7.66 µM].
The result for `COc1ccccc1-n1c(C)nc2cc(C(=O)NCc3ccc4c(c3)OCO4)ccc21` reads “inactive”; that for `CCOC(=O)C1(CCOc2ccccc2)CCN(Cc2ccc(C#CCCO)cc2)CC1`, “inactive”; that for `CCOCCOCCC(C(=O)O)P(=O)(c1ccccc1)c1ccccc1` (centres undefined), “inactive”.
The result for `CSc1ncc(C(=O)Nc2ccc(C)cc2C)c(C)n1` reads “inactive”.
The result for `CSc1nc(-c2ccco2)nn1C(=O)c1ccccc1Cl` reads “inactive”; that for `COC(=O)c1cccc([N+](=O)[O-])c1CS(=O)(=O)c1ccc(C)cc1`, “inactive”; that for `Fc1ccccc1CNC(=S)Nc1ccc(Cl)cc1`, “inactive”.
As for `COC(=O)c1ccc(OC(=O)c2nn(C)cc2Cl)c(OC)c1`, the activity change, negative = inhibition entry was “inactive”.
The result for `Cc1ccc(NC(=O)CCC(=O)c2ccc(Br)cc2)cc1` reads “inactive”.
On to `O=C(NC(=S)Nc1cccc(-c2ccc(CO)o2)c1)c1cccs1`, for which the activity change, negative = inhibition result is “inactive”.
As to `CC(C)c1ccc(-c2noc(C3CCCN(S(C)(=O)=O)C3)n2)cc1` (centres undefined), the activity change, negative = inhibition entry was “inactive”.
The result for `Cc1ccc(S(=O)(=O)Nc2nc(N)n(-c3ccccc3)n2)cc1` reads “inactive”.
With `O=C(Cc1csc(Nc2nc(=S)[nH]c3ccccc23)n1)NCCCN1CCN(c2cccc(Cl)c2)CC1`, the activity change, negative = inhibition result is “inactive”.
The result for `CCC(C)[C@@H](C(=O)N1CCNCC1)n1cc(CCCCN)nn1` (some centres undefined) reads “inactive”.
The result for `CC(C)CN(C(=O)CSc1nncn1C)C1CCS(=O)(=O)C1` (centres undefined) reads “inactive”.

For the origin of these results see PubChem BioAssay AID463254 (National Center for Advancing Translational Sciences (NCATS), 2010).
